Test results: PubChem BioAssay (NCATS)
Unmarked numbers belong to inactive results. For some assays here: Results with a measured potency or affinity are listed apart. Active and inactive are the calls of the source. How the calls were made is not given here.

Key:
[1] = Ebola virus entry assay, green fluorescence channel
[2] = Ebola virus entry assay, blue channel fluorescence
[3] = Ebola virus entry assay, ratio channel
[4] = Ebola virus entry assay, reporter ratio channel; Channel type: primary
Wherever efficacy is given: 0% is about no effect.

SMILES | efficacy [1] [%] | AC50 [2] | AC50 [3] | AC50 [4] | outcome [3] | outcome [4] | outcome [2]
Oc1cccc(-c2c3nc(c(-c4cccc(O)c4)c4ccc([nH]4)c(-c4cccc(O)c4)c4nc(c(-c5cccc(O)c5)c5ccc2[nH]5)CC4)C=C3)c1 | 82.1 | 20 µM (active) | 22.4 µM (active) | 22.4 µM (active) | – | – | –
CCCCOc1cc(C(=O)OCCN(CC)CC)ccc1N | 52.2 | 31.6 µM (active) | 31.6 µM (active) | 31.6 µM (active) | – | – | –
CN(C)CCCOC1(Cc2ccccc2)CCCCCC1 | 64.1 | 17.8 µM (active) | 14.1 µM (active) | 14.1 µM (active) | – | – | –
CN1CCN(CCC(=O)N2c3ccccc3Sc3ccc(C(F)(F)F)cc32)CC1 | 68.9 | 4.47 µM (active) | 2.82 µM (active) | 2.82 µM (active) | – | – | –
CN1CCC(=C2c3ccccc3CCc3cccnc32)CC1 | 39.6 | 22.4 µM (active) | 31.6 µM (active) | 31.6 µM (active) | – | – | –
CCCOC(C(=O)OC1CCN(C)CC1)(c1ccccc1)c1ccccc1 | 30.9 | 7.94 µM (active) | 7.08 µM (active) | 7.08 µM (active) | – | – | –
CC(C(O)c1ccc(O)cc1)N1CCC(Cc2ccccc2)CC1 (stereo unspecified) | 92.8 | 17.8 µM (active) | 28.2 µM (active) | 28.2 µM (active) | – | – | –
COc1ccc(CCN(C)CCCC(C#N)(c2cc(OC)c(OC)c(OC)c2)C(C)C)cc1OC (stereo unspecified) | 75 | 15.8 µM (active) | 14.1 µM (active) | 14.1 µM (active) | – | – | –
C[n+]1cc2c3c(ccc2c2ccc4cc5c(cc4c21)OCO5)OCO3 | -149 | 17.8 µM (active) | 17.8 µM (active) | 17.8 µM (active) | – | – | –
COC(=O)C1=C(C)NC(C)=C(C(=O)OCCN2CCN(C(c3ccccc3)c3ccccc3)CC2)C1c1cccc([N+](=O)[O-])c1 (stereo unspecified) | 60.1 | 15.8 µM (active) | 10 µM (active) | 10 µM (active) | – | – | –
CC1(C)[C@H](C(=O)O)N2C(=O)C[C@H]2S1(=O)=O | 90.1 | 15.8 µM (active) | 11.2 µM (active) | 11.2 µM (active) | – | – | –
CC(C)(C)C(=O)OCOC(=O)C1N2C(=O)CC2S(=O)(=O)C1(C)C (stereo unspecified) | 65.1 | 3.98 µM (active) | 3.16 µM (active) | 3.16 µM (active) | – | – | –
CCCCCCCCCCCCCCNCCO | 123 | 15.8 µM (active) | 12.6 µM (active) | 12.6 µM (active) | – | – | –
O=C(NC1CCN(CCc2c[nH]c3ccccc23)CC1)c1ccccc1 | 90.8 | 25.1 µM (active) | 35.5 µM (active) | 35.5 µM (active) | – | – | –
c1ccc(C(O[C@H]2CCCN(CCc3ccc4c(c3)OCO4)C2)c2ccccc2)cc1 | 57.8 | 28.2 µM (active) | 25.1 µM (active) | 25.1 µM (active) | – | – | –
C[C@@H]1CCC[C@H](C)N1CCCC(O)(c1ccccc1)c1ccccn1 (stereo partly specified) | 81.9 | 25.1 µM (active) | 22.4 µM (active) | 22.4 µM (active) | – | – | –
CCCCc1ccc2nc(NC(=O)OC)[nH]c2c1 | 19 | 15.8 µM (active) | – | – | inactive | inactive | –
C[C@]1(Cn2ccnn2)[C@H](C(=O)O)N2C(=O)C[C@H]2S1(=O)=O | -31 | 0.282 µM (active) | 0.316 µM (active) | 0.316 µM (active) | – | – | –
Nc1c2c(nc3ccccc13)CCCC2 | 49.8 | 31.6 µM (active) | 31.6 µM (active) | 31.6 µM (active) | – | – | –
CC1CCCCN1CCCOC(=O)c1ccc(OC2CCCCC2)cc1 (stereo unspecified) | 86.1 | 8.91 µM (active) | 7.94 µM (active) | 7.94 µM (active) | – | – | –
CN(C)C(=S)SC(=S)N(C)C | -50.4 | 5.62 µM (active) | 5.01 µM (active) | 5.01 µM (active) | – | – | –
Cc1nc2ccccc2n1Cc1ccc(Cl)cc1 | 42.7 | – | – | – | inactive | inactive | inactive
CCOC(=O)[C@H](CCc1ccccc1)N[C@H]1CCc2ccccc2N(CC(=O)O)C1=O | 88 | 3.98 µM (active) | 3.98 µM (active) | 3.98 µM (active) | – | – | –
c1cc(CN2CCCCC2)cc(OCCCNc2nc3ccccc3s2)c1 | 69.1 | 12.6 µM (active) | 12.6 µM (active) | 12.6 µM (active) | – | – | –
CCC(=O)O[C@]1(C(=O)CCl)[C@@H](C)C[C@H]2[C@@H]3CCC4=CC(=O)C=C[C@]4(C)[C@@]3(F)[C@@H](O)C[C@@]21C | 88.5 | 31.6 µM (active) | 31.6 µM (active) | 31.6 µM (active) | – | – | –
CCCCCCCCCCOCC(O)CN (stereo unspecified) | -191 | 4.47 µM (active) | 1.78 µM (active) | 1.78 µM (active) | – | – | –
Cc1ccc(/C(=C\CN2CCCC2)c2ccccn2)cc1 | 48.9 | 31.6 µM (active) | 28.2 µM (active) | 28.2 µM (active) | – | – | –
Oc1ccc(CCNCCCCCCNCCc2ccccc2)cc1O | 30.5 | 1.12 µM (active) | 1 µM (active) | 1 µM (active) | – | – | –
CO[C@@H]1[C@@H](O[C@@H]2O[C@H](C)[C@@H](O[C@H]3C[C@@](C)(O)[C@@H](O)[C@H](C)O3)[C@H](N(C)C)[C@H]2O)[C@@H](CC=O)C[C@@H](C)[C@@H](O[C@@H]2CC[C@H](N(C)C)[C@@H](C)O2)/C=C/C=C/C[C@@H](C)OC(=O)C[C@H]1OC(C)=O | 64.5 | 3.16 µM (active) | 3.55 µM (active) | 3.55 µM (active) | – | – | –
